According to the OligoGym collection:

Molecular target: SCGB3A1
Experiment: pooled miR-30 sensor sort-seq; sequence = guide strand
Conditions: shRNA
Also: reference of the scale not given here.

Sequence | sensor-assay potency score (higher = more potent)
CAGCTCAGCCACACACTTCTGG | -1.81
TTCACGGGGATGCCCAGGCTGC | -1.89
ACTAAGAAAGCAGCAGCGGAGC | -1.78
TCCAGCGCAGCGACAGGCTGGG | -1.47
CTCAGCAGGAGCTTCAGCGGGT | -1.59
TAAGAAAGCAGCAGCGGAGCTG | -0.766
AAAGCAGCAGCGGAGCTGCAGG | -1.3
TATGAGGTGGTTCACGGGGATG | -2.01
AAGAAAGCAGCAGCGGAGCTGC | -0.859
TCAGCCACACACTTCTGGGAGC | -1.19
AGCTCAGCCACACACTTCTGGG | -1.63
TCTATGAGGTGGTTCACGGGGA | -0.221

Molecular target: SCN10A
Experiment: as above
Conditions: shRNA

Sequence | sensor-assay potency score (higher = more potent)
TTGCTTCTCTATCTCCACCAGT | -0.403
TTAGACAAAATCCTCTTGCCAG | -0.449
TTGACTTTCACATTGACCCAGA | 0.154
TAGTGCTGCTAGCACCTCCTGC | -0.978
TTGTCCTGCATCGAATGCCGAG | -1.18
TTGGTCATCAGTCTCCACCATC | -1.09
TAATGCTCTAAGAACTCTGAAT | -0.877
TATTCCAGAATCTTCGCTGTGA | 0.727
TTGAGCTTCACCCACATGGGGC | -0.622
TTAACCAAAATAGTGACCGTAA | 0.123
TTCAGCACCATAAATGTCCGGT | 0.128
TATGATACTGACAACACTCATT | -0.905

Molecular target: SCN2B
Experiment: as above
Conditions: shRNA

Sequence | sensor-assay potency score (higher = more potent)
TTGTCTGTCTGCTTAACCTGAC | -0.0966
TTGCACTCCTGGTAAGTCCAGT | 0.119
ATTGTCTGTCTGCTTAACCTGA | -0.931
TTGTGGTTCACTGTGTAGCAGG | -0.841
TTAATTAGGAGGAAGAGACAGA | -0.125
TTGCAAAAGAAACTCAGTCTGC | -0.173
TATATCTATACCTAGAGAGAGA | -1.18
TTGATTGGCAGTTAGGTACTGA | 0.514
TAAACTGGAAATAACTGTGAAG | -0.894
TTTTTTTCTCCTCACACACTTG | -1.04
TATAGCACACACAACCAAGAAA | -1.12
TTCCCTGAGAACTCCACGCGGT | -0.473

Molecular target: SCN4A
Experiment: as above
Conditions: shRNA

Sequence | sensor-assay potency score (higher = more potent)
TTTGAACTTCTCAAGCATCTGC | 1.21
TTGACCTTGACATTGAGCCAGC | -0.555
TTGATGCAGTAGTAGAACTTGC | -0.382
